Source: the supplement of paper PMC11732987, “Enantioselective OTUD7B fragment discovery through chemoproteomics screening and high-throughput optimisation” (Communications Chemistry, 2025)

Key:
Assay in all cases: log2 ratio of Biotin-Ahx-Ub-VS probe labelling (fragment/DMSO); higher = less target engagement (more negative = stronger competition), active = hit call of the paper (q ≤ 0.05, log2 ratio ≤ -1)
Conditions in all cases: compound concentration: 200 uM; treatment time: 3 h
USP34 = USP34 (UniProt Q70CQ2)
Procedure, shortened: (§1)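 Triplicate samples of HEK293T lysate, 495 µg each, received fragment at 200 µM or vehicle for 3 h, followed by Biotin-Ahx-Ub-VS (0.5 µM final) for 1 h. After NeutrAvidin enrichment of labelled DUBs and LysC/trypsin digestion, peptides were run by diaPASEF LC-MS/MS. The values are average log2 fragment/vehicle ratios from global-median-normalised Spectronaut label-free quantities, tested by unpaired t-test on proteins having ≥2 unique peptides.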

USP36 = target: T1, USP36 (UniProt Q9P275)
T1 sequence (whole entry): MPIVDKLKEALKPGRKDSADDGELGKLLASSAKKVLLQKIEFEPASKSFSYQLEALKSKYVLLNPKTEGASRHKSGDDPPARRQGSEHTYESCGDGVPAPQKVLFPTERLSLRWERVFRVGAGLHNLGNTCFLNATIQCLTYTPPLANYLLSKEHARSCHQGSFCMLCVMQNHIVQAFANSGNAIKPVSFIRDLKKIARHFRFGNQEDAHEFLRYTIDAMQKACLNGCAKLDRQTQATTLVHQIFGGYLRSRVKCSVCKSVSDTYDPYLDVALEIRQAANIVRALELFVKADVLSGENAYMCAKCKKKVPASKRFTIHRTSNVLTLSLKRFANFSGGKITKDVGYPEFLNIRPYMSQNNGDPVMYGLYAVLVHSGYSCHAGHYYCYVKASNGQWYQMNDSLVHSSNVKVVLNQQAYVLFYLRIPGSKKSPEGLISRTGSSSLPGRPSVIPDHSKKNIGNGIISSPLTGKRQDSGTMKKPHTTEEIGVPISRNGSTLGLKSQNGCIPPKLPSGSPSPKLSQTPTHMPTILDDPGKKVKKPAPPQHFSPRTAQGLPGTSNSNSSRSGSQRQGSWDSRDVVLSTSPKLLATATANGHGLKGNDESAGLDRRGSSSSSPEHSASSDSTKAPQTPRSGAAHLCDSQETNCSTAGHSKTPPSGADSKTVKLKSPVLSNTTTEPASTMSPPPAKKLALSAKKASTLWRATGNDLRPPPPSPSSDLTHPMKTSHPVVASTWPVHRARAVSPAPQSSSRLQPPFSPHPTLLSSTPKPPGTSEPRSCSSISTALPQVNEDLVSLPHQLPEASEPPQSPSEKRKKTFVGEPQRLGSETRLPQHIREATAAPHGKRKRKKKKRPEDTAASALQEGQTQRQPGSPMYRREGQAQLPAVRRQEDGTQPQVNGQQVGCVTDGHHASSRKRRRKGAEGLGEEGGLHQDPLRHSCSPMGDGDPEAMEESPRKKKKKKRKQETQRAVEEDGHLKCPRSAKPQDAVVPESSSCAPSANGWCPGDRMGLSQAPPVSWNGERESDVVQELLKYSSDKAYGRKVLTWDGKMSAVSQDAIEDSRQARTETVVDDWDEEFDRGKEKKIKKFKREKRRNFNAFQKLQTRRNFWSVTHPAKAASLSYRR
Procedure, shortened: as §1

USP38 = target: T2, USP38 (UniProt Q8NB14)
T2 sequence (whole entry): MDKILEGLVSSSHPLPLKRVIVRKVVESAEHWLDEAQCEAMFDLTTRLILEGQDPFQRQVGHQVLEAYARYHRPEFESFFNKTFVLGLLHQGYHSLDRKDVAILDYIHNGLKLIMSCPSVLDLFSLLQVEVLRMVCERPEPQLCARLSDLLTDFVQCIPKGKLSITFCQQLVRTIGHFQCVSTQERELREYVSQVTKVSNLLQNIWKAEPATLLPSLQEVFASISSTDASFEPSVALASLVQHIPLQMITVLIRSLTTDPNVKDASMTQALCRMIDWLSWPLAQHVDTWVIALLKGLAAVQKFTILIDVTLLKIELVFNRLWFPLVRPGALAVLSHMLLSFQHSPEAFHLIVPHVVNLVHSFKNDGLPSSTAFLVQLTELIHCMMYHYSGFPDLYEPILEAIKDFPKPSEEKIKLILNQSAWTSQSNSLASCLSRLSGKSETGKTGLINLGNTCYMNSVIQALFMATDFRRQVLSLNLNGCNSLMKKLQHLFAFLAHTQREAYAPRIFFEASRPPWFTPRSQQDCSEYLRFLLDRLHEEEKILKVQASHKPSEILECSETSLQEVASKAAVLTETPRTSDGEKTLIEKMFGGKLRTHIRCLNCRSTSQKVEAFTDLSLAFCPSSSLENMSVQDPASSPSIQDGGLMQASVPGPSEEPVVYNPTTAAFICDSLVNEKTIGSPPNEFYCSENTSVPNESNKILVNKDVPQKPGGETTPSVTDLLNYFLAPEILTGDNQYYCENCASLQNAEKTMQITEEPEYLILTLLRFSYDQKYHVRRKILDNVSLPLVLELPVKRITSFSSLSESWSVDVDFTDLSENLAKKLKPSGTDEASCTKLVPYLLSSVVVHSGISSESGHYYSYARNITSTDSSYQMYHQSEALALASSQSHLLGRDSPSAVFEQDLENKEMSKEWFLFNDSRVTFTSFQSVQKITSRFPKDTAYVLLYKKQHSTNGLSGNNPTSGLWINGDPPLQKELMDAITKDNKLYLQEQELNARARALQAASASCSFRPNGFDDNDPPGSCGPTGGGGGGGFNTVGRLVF
Procedure, shortened: as §1

USP39 = target: T3, USP39 (UniProt Q53GS9)
T3 sequence (whole entry): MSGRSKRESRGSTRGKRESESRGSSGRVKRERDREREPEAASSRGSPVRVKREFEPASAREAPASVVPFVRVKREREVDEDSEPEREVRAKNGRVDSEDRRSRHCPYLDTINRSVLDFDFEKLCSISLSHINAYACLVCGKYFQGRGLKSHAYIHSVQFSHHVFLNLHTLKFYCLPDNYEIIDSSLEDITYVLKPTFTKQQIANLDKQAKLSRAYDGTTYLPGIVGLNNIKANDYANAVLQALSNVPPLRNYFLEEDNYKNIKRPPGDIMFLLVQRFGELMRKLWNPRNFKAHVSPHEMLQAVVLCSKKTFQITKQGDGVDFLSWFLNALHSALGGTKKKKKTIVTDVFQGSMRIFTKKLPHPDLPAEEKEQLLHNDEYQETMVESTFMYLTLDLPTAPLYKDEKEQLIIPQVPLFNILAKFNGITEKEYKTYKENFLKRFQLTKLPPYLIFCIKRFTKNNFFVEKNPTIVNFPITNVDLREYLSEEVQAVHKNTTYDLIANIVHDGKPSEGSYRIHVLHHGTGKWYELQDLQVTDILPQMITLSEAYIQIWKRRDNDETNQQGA
Procedure, shortened: as §1

USP4 = target: T4, USP4 (UniProt Q13107)
T4 sequence (whole entry): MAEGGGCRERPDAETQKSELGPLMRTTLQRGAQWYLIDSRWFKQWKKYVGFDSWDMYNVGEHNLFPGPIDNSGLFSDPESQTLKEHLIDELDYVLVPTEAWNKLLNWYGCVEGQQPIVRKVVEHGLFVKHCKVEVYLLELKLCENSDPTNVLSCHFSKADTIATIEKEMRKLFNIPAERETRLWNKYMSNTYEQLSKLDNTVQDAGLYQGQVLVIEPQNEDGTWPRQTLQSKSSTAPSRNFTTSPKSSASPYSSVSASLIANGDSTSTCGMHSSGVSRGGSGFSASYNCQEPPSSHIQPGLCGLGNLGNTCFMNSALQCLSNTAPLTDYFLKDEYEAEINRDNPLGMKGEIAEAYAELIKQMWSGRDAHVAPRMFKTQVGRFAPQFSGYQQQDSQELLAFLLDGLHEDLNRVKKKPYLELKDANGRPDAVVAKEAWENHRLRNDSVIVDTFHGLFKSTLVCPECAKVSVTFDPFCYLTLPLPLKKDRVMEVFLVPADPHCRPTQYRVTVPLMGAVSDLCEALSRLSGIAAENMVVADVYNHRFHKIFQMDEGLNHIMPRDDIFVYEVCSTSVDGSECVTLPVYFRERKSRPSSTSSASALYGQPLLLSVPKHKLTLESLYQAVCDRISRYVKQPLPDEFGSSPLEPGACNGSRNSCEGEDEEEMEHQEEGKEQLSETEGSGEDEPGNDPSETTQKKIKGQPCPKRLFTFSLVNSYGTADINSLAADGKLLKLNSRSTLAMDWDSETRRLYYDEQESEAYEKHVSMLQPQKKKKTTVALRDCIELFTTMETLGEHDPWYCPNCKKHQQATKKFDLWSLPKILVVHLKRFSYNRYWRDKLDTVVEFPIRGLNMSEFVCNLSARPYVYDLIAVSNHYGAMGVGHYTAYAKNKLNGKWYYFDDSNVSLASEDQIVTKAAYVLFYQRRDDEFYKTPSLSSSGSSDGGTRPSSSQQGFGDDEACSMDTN
Procedure, shortened: as §1

Measured: log2 ratio of Biotin-Ahx-Ub-VS probe labelling

USP34, sequence (Q70CQ2 whole entry, the tested form may be a part): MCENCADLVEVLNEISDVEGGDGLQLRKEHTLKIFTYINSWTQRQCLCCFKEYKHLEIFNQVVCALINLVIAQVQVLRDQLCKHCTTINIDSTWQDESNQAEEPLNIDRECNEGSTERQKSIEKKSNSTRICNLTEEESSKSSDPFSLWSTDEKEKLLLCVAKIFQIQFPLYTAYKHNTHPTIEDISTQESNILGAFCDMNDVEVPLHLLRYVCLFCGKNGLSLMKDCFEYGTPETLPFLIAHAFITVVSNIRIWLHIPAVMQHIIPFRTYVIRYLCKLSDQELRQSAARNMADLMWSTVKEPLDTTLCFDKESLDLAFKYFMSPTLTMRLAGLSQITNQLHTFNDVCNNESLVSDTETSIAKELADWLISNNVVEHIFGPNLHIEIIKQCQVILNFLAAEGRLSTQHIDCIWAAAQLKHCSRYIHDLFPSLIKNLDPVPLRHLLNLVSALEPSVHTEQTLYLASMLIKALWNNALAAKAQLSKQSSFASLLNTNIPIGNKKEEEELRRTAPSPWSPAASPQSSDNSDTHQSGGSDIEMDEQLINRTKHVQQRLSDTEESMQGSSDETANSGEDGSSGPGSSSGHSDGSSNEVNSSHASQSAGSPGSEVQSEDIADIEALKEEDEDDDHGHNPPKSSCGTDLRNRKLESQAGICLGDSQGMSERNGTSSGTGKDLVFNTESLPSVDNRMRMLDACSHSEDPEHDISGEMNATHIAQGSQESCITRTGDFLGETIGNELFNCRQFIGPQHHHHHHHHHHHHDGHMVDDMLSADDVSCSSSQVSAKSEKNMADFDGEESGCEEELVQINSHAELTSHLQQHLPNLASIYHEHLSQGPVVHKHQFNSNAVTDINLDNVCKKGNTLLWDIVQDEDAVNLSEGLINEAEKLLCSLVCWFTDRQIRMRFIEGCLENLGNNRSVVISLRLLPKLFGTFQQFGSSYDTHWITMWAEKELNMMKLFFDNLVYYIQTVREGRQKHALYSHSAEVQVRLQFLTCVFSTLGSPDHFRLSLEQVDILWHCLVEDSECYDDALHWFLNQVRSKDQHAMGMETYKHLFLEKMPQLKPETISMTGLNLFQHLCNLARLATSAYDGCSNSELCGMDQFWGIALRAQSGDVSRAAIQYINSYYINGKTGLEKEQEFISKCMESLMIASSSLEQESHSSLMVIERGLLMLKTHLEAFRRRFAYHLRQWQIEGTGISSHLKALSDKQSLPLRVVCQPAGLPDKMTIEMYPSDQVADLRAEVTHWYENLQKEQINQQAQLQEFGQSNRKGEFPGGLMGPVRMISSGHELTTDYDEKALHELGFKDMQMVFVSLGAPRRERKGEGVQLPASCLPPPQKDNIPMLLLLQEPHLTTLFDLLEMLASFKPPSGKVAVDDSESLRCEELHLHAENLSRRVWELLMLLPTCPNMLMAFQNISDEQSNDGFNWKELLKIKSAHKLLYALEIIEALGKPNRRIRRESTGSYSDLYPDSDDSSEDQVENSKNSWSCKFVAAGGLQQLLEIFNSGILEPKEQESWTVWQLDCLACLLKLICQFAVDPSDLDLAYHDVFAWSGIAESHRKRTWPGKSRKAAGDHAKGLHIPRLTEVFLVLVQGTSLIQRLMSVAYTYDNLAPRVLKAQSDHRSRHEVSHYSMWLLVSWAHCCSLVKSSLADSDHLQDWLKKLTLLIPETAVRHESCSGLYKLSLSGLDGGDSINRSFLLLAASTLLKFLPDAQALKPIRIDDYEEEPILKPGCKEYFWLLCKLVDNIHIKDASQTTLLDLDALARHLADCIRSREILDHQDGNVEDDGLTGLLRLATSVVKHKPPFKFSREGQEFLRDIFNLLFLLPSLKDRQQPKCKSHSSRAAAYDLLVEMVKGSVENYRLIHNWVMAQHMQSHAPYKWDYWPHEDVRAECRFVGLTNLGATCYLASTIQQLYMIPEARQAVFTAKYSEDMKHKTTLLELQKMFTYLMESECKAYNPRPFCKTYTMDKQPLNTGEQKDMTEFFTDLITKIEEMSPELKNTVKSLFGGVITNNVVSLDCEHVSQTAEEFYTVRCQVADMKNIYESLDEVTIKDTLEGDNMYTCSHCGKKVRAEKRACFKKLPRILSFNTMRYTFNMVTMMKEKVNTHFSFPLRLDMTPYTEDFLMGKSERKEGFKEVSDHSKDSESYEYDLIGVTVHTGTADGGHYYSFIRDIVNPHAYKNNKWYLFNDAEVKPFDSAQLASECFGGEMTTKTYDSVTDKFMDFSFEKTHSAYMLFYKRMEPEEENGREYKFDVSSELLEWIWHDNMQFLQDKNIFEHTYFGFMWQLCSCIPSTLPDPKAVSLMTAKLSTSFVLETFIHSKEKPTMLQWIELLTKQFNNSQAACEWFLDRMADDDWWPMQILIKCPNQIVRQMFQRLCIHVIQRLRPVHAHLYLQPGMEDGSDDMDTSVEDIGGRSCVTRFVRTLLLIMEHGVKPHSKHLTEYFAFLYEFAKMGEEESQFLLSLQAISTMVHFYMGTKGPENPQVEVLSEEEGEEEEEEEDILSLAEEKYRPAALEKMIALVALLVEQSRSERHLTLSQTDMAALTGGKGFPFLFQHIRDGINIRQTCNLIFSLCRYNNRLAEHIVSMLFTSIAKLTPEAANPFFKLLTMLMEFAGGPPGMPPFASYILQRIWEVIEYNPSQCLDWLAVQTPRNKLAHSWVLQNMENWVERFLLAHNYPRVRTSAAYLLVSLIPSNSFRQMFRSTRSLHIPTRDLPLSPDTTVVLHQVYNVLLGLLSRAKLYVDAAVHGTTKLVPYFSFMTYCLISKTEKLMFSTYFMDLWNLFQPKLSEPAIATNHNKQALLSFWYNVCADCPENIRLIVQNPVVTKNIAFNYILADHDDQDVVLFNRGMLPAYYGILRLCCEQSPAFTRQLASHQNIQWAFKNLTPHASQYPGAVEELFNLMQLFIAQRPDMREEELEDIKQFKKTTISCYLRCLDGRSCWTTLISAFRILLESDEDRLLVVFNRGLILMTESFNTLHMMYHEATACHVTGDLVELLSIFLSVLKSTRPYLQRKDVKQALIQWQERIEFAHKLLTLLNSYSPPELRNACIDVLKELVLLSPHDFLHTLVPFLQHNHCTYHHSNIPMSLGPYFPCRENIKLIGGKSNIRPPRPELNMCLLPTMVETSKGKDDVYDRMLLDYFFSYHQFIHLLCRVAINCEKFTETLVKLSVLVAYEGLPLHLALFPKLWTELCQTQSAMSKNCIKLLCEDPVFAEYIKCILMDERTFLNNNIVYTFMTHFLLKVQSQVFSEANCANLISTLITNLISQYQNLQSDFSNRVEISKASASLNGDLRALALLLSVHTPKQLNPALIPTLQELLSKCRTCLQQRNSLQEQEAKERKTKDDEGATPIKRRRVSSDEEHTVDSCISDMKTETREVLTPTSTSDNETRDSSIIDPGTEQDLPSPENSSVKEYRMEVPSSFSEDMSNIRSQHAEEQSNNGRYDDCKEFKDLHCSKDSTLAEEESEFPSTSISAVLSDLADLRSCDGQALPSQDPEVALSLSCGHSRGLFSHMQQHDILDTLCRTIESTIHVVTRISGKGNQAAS

O=C(CCl)Nc1cc2c(cc1Cl)OCCCO2
inactive: USP34 0.0191 | USP36 -0.11 | USP38 0.0869 | USP39 0.0922 | USP4 0.154
